# Measured values taken from PubChem BioAssay (EPA / NIEHS).
# Values joined by “and” are separate entries in the source; they are usually repeats but may differ in a detail not shown here. Identical values can stand only once. Active and inactive are the calls of the source. Rule for the calls: active = hit-call score of the fitted dose curve at least 0.9, where 1 is the maximum; inactive = score below 0.9.
# Read-out: Monokine induced gamma interferon (MIG), CXCL9 (gene 4283)
# Experiment: BSK_BE3C_MIG: BioMAP Diversity Plus: BE3C Assay for Monokine induced gamma interferon (MIG) Biomarker Activity (AID 2283035)
# Details: primary human bronchial epithelial cells; actives raise or lower the signal
# Description: BSK_BE3C is a cell-based, multiplexed-readout assay that uses bronchial epithelial cell, a human lung primary cell, with measurements taken at 24 hours after chemical dosing in a 96-well plate.BSK_BE3C_MIG is an assay component measured in the BSK_BE3C assay. It measures MIG antibody related to regulation of gene expression using ELISA technology.Data from the assay component BSK_BE3C_MIG was analyzed into 1 assay endpoint. This assay endpoint, BSK_BE3C_MIG, was analyzed with bidirectional fitting relative to DMSO as the negative control and baseline of activity. Using a type of binding reporter, gain or loss-of-signal activity can be used to understand changes in the signaling as they relate to the gene CXCL9. Furthermore, this assay endpoint can be referred to as a primary readout, because this assay has produced multiple assay endpoints where this one serves a signaling function. To generalize the intended target to other relatable targets, this assay endpoint is annotated to the cytokine intended target family, where the subfamily is chemotactic factor.
# The levels of cell surface (or secreted, indicated by the prefix "s") biomarker endpoints were measured by ELISA. Overt cytotoxicity to cells in confluent adherent cultures (all systems other than the BT system) was assessed by measuring total protein levels using sulforhodamine B (SRB) staining in parallel cultures at the time of biomarker measurements, indicated as SRB endpoints. For proliferation assays for adherent cell types, individual cell types are cultured at sub-confluence and relative cell numbers quantified by SRB staining at time points optimized for each system (48 h: 3C and CASM3C systems; 72 h: BT and HDF3CGF systems; 96 h: SAg system). SRB was performed by staining cells with 0.1% SRB after fixation with 10% TCA and reading wells at 560 nm.Viability and proliferation of PBMC (T cells) was quantified by Alamar Blue reduction for the SAg and BT systems. For PBMC viability (referred to as PBMC Cytotoxicity within the assay endpoint names), cells were plated (75,000/well in a 96-well plate) and then chemical samples added for 1 h before addition of activators, SEB and TSST-1 (20 ng/mL final concentration each). Cells were incubated for 90 h. Then, Alamar Blue (20 uL/well) (Invitrogen, Cat DAL1100) was added for 6 h, and the plates were read with a fluorescence microplate reader at 546/580 nm (excitation/emission). For PBMC proliferation, cells were plated and activated as above but incubated for only 16 h prior to addition of Alamar Blue. Plates were read after 6 h.
SMILES,outcome,AC50
O=C(OC1CCCCC1)c1ccccc1C(=O)OC1CCCCC1,inactive,–
CCCCCCCCc1ccc(O)cc1,–,37.7 µM (active)
O=Cc1cccc(Oc2ccccc2)c1,inactive,–
O=C1C2(Cl)C3(Cl)C4(Cl)C(Cl)(Cl)C5(Cl)C3(Cl)C1(Cl)C5(Cl)C24Cl (stereo not given),–,9.37 µM (active)
C[C@]12CCC(=O)C[C@@H]1CC[C@@H]1[C@@H]2CC[C@]2(C)[C@@H](O)CC[C@@H]12,inactive,–
O=C(O)C(F)(F)C(F)(F)C(F)(F)C(F)(F)C(F)(F)C(F)(F)C(F)(F)C(F)(F)C(F)(F)C(F)(F)F,–,13.8 µM (active) and 5.09 µM (active) and 5.56 µM (active)
C[C@@H]1C[C@@H]([C@H](O)CC2CC(=O)NC(=O)C2)C(=O)[C@@H](C)C1,–,14.4 µM (active)
C=C(C)C(=O)[O][Sn]([CH2]CCC)([CH2]CCC)[CH2]CCC,–,0.147 µM (active)
COP(=S)(OC)Oc1cc(Cl)c(Cl)cc1Cl,inactive,–
C=CC(=O)OCCCCCC(C)C,inactive,–
Nc1ncc([N+](=O)[O-])s1,inactive,–
COC[C@H](C)N(C(=O)CCl)c1c(C)csc1C,inactive,–
COc1cc(OC)nc(NC(=O)NS(=O)(=O)c2ncccc2C(=O)N(C)C)n1,inactive,–
Oc1c(I)cc(I)cc1I,inactive,–
CCNc1nc(NC(C)(C)C)nc(SC)n1,inactive,–
CC(C)(C)CC(C)(C)c1ccc(O)cc1,–,34.5 µM (active)
COC(=O)c1sccc1S(=O)(=O)NC(=O)Nc1nc(C)nc(OC)n1,inactive,–
O=[N+]([O-])c1ccc(O)c([N+](=O)[O-])c1,inactive,–
Oc1ccc(-c2ccccc2)cc1,inactive,–
CCN1CCC2(CC1)COc1cc3c(cc12)N(C(=O)c1ccc(-c2ccc(-c4nnc(C)o4)cc2C)cc1)CC3,–,23.8 µM (active)

SMILES,outcome,AC50
ClC(Cl)=C(Cl)C(Cl)=C(Cl)Cl,inactive,–
O=S(=O)(c1ccc(Cl)cc1)c1ccc(Cl)cc1,inactive,–
O=C(O)CCC(F)(C(F)(F)F)C(F)(F)F,inactive,–
CCOP(=S)(OCC)SCCS(=O)(=O)CC,inactive,–
C(=NC1CCCCC1)=NC1CCCCC1,–,36.3 µM (active)
CCCCC(CC)CO[N+](=O)[O-] (stereo not given),inactive,–
BrCCBr,inactive,–
ClCC(Cl)CCl,inactive,–
CC(C)(OO)c1ccccc1,inactive,–
CCSC(C)CC1CC(=O)C(C(CC)=NOC/C=C/Cl)=C(O)C1 (stereo not given),inactive,–
Cn1sc(Cl)cc1=O,inactive,–
CC1(C)Cc2cccc(O)c2O1,inactive,–
Oc1cccc2cccnc12,–,5.47 µM (active)
COP(=S)(OC)Oc1ccc(Sc2ccc(OP(=S)(OC)OC)cc2)cc1,inactive,–
O=C(O)C(Cl)(Cl)Cl,inactive,–
CC12CC1(C)C(=O)N(c1cc(Cl)cc(Cl)c1)C2=O (stereo not given),inactive,–
NC(=O)O,inactive,–
CC(=O)C(Cl)C(=O)N(C)C (stereo not given),inactive,–
CC(C)c1ccc(CO)cc1,inactive,–
CCC(C)(C)c1ccc(O)c(C(C)(C)CC)c1,–,36 µM (active)
